USP8 block: blocks human USP8 ubiquitin-rhodamine cleavage; inhibition, % at 20 µM; hit rate 4.2% among 47,000; purified USP8, Ub-rhodamine cleavage fluorescence, 30 min
USP7 block: inhibitors of human USP7 deubiquitinase; hit rate 0.3% among 47,000; AID 1645854; purified USP7, Ub-rhodamine cleavage fluorescence; Q93009; inhibition, % at 20 µM
UCHL1 block: inhibitors of human UCHL1 deubiquitinase; hit rate 0.2% among 47,000; inhibition, % at 20 µM; P09936; purified UCHL1, Ub-rhodamine cleavage fluorescence; AID 1645859
USP10 inh: blocks human USP10 ubiquitin-rhodamine cleavage; hit rate 1.1% among 47,000; Q14694; purified USP10, Ub-rhodamine fluorescence, 60 min; AID 1645856; inhibition, % at 20 µM
* = called active by the depositor. A selection: hits, their analogues and other compounds. The true share with any hit is near 4.6%. No stated cut-off is given here; in the data, active means inhibition above about 30%; inactive means the rest.

SMILES	USP8 block	USP7 block	UCHL1 block	USP10 inh
c1cnc(NC[C@@H]2OC[C@H]3CN(Cc4ccncc4)CC[C@H]32)nc1	-265	-1	-4	0
CCN(CC)C(=O)c1ccc(NC(=O)CN2CCc3cc(OC)c(OC)cc3C2)cc1	40*	4	0	0
CC(C)=CCCC1(C)C=Cc2c(O)c3c(c(CC=C(C)C)c2O1)OC12C(=CC4CC1C(C)(C)OC2(C/C=C(/C)C(=O)O)C4=O)C3=O (stereo not drawn)	73*	67*	15	82*
C[C@H]1O[C@@H](O[C@H]2[C@@H](O)C[C@H](O[C@H]3[C@@H](O)C[C@H](O[C@H]4CC[C@]5(C)C6CC[C@]7(C)[C@@H](C8=CC(=O)OC8)[C@@H](O)C[C@@]7(O)C6CC[C@@H]5C4)O[C@@H]3C)O[C@@H]2C)C[C@H](O)[C@@H]1O (stereo partly drawn)	7	2	-1	2
CC(C)C12CN3CC(C(C)C)(CN(C1)C3c1ccccn1)C2O (stereo not drawn)	47*	7	2	2
Cc1ccc(-c2nccn3cc(C(=O)N4CCC5(CC4)OCCO5)nc23)cc1	4	-2	-2	0
Cn1c(=O)[nH]c2nncnc2c1=O	34*	-13	18	9
CC(C)=CCOC(C)(C)[C@H]1OC2CC[C@@]3(C)C(CCC4Cc5c([nH]c6ccccc56)[C@@]43C)C23OC3[C@@H]1O (stereo partly drawn)	40*	39*	7	76*
O=C(Nc1ccccn1)c1c(O)c2ccccc2n(Cc2ccccc2)c1=O	69*	6	1	9
CC1=C(O)C(=O)C=C2C1=CC=C1[C@@]2(C)CC[C@@]2(C)[C@@H]3C[C@](C)(C(=O)O)CC[C@]3(C)CC[C@]12C	46*	35*	12	81*
O=C1C(O)=C(c2ccccc2)C(=O)C(O)=C1c1ccccc1	-24	-11	-2	-6
O=C1CSC(c2cccc([N+](=O)[O-])c2)c2c(n(C3CCCCCC3)[nH]c2=O)N1 (stereo not drawn)	40*	1	3	10
CCOc1ccc(C2SCC(=O)Nc3c2c(=O)[nH]n3C2CCCC2)cc1 (stereo not drawn)	23	13	6	2
CC1CCCCCC(=O)c2c(O)cc(O)cc2CC(=O)O1 (stereo not drawn)	4	0	-2	5
CC(O)(CS(=O)(=O)c1ccccc1)C(=O)Nc1ccc(Cl)cc1 (stereo not drawn)	4	-5	-1	1
O=S(=O)(c1ccccc1)N1C[C@H]2CNC[C@H]2C1	-53	5	0	0
O=C(c1nc(-c2ccncc2)no1)N1CCC2(CC1)OCCO2	31*	0	-4	2
Cc1ccccc1COc1ccc(C2SCC(=O)Nc3n[nH]c(C)c32)cc1 (stereo not drawn)	-32	-52	3	12
O=C1c2c(O)c(Cl)cc3c2[C@@]2(Oc4cc(Cl)c(O)c5c4[C@]3(O2)[C@@H]2O[C@@H]2C5=O)[C@@H]2O[C@H]12	54*	93*	92*	69*
O=C(NCc1ccccn1)c1cc2cccnc2n(Cc2ccccc2)c1=O	-35	-50	-14	-5
CSc1ccc(/C=C2\C(=O)C3CCN2CC3)cc1	-6	1	-1	1
Cc1ccc(C2SCC(=O)Nc3c2c(=O)[nH]n3C2CCCCCC2)cc1 (stereo not drawn)	73*	14	2	15

High-throughput results as filed in PubChem.
